Six molecules from PubChem BioAssay (NCI) can be followed below.

Structures are written as SMILES. Values joined by “and” are separate entries in the source; they are usually repeats but may differ in a detail not shown here. Identical values can stand only once. The panel holds about 83,000 compounds, 20% with a hit somewhere; the sample as a whole holds those more often.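 The test compound was applied at a single concentration to cells in 96-well plates for 48 hours, and percent growth was recorded.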 Active and inactive are the calls of the source. The calls were made as follows: active = growth percent below 10; inactive = the rest.

What all share (test): NCI-60 one-dose screen, 48 h (100 = growth as untreated, 0 = no growth, -100 = all killed)
The test system of one test is NCI-H23 lung. The conditions noted are these: 10 µM unless noted.
A further test deals with NCI-H226 lung. The conditions noted are these: 10 µM unless noted.
Another test has as its system NCI-H322M lung. The conditions noted are these: 10 µM unless noted.
For a further test, the system named is HOP-62 NSCLC. The following applies: 10 µM unless noted.
A further test concerns NCI-H522 lung. The conditions noted are these: 10 µM unless noted.
For another test, the system named is A549/ATCC NSCLC. The conditions noted are these: 10 µM unless noted.
In the next test the test system is 786-0 renal. The following applies: 10 µM unless noted.
The next test has as its system COLO 205 colon. The conditions noted are these: 10 µM unless noted.
A further test concerns DU-145 prostate. The conditions noted are these: 10 µM unless noted.
For a further test, the system named is K-562 leukemia. The conditions noted are these: 10 µM unless noted.
A further test relates to MALME-3M melanoma. The following applies: 10 µM unless noted.
The next test relates to MDA-MB-231 breast. The following applies: 10 µM unless noted.
The test system of another test is RXF 393 renal. The following applies: 10 µM unless noted.
Another test concerns SF-268 CNS. The conditions noted are these: 10 µM unless noted.
A further test relates to SF-295 CNS. The following applies: 10 µM unless noted.
A further test concerns SF-539 CNS. The following applies: 10 µM unless noted.
The subject of the next test is UACC-257 melanoma. The following applies: 10 µM unless noted.
The subject of the next test is M14 melanoma. The following applies: 10 µM unless noted.
For the next test, the system named is HCT-15 colon. The conditions noted are these: 10 µM unless noted.
The test system of the next test is HOP-92 NSCLC. The conditions noted are these: 10 µM.

In the case of `CC[C@@]1(O)C(=O)OCc2c1cc1n(c2=O)Cc2cc3ccccc3nc2-1`, the growth in the test on NCI-H23 lung was -26.7% (active); with NCI-H226 lung, -54% (active); in the test with NCI-H322M lung, -19.4% (active); in the test on HOP-62 NSCLC it was -10.3% (active); with NCI-H522 lung it was -49% (active); with A549/ATCC NSCLC it was -21.1% (active). Besides, the growth in the test on 786-0 renal is -18.5% (active); with COLO 205 colon, -38% (active); in the test on DU-145 prostate, -31.9% (active); in the test with K-562 leukemia, 0.554% (active); in the test on MALME-3M melanoma, -59.5% (active); in the test with MDA-MB-231 breast, 28.6% (inactive). For the same molecule, the growth in the test on RXF 393 renal was 6.33% (active); with SF-268 CNS, 2.82% (active); with SF-295 CNS it was -14.4% (active); in the test on SF-539 CNS, -46.4% (active); in the test with UACC-257 melanoma, -17.8% (active); in the test on M14 melanoma, -39% (active). In addition, the growth in the test with HCT-15 colon was -18.7% (active).
Consider `C[C@]12CC[C@H](O)CC1=CC[C@@H]1[C@@H]2CC[C@]2(C)C(=O)CC[C@@H]12`, for which the growth in the test on NCI-H23 lung is 96% (inactive); with NCI-H226 lung, 102% (inactive); in the test with NCI-H322M lung, 91% (inactive); with HOP-62 NSCLC it was 96.4% (inactive); in the test on NCI-H522 lung, 48% (inactive); in the test with A549/ATCC NSCLC, 106% (inactive). Moreover, the growth in the test with 786-0 renal is 92.6% (inactive); with COLO 205 colon, 93.4% (inactive); with DU-145 prostate it was 122% (inactive); in the test with K-562 leukemia, 80.5% (inactive); with MALME-3M melanoma, 80.9% (inactive); in the test with MDA-MB-231 breast it was 106% (inactive). The growth is 110% (inactive) in the test on RXF 393 renal; 106% (inactive) in the test on SF-268 CNS; 102% (inactive) in the test on SF-295 CNS; 100% (inactive) in the test with SF-539 CNS; 102% (inactive) in the test on UACC-257 melanoma; 101% (inactive) in the test with M14 melanoma. The growth in the test on HCT-15 colon was 99.7% (inactive).
On to `O=C1c2ccccc2C(=O)C(Cl)C1Cl` (stereo unspecified), for which the growth in the test on NCI-H23 lung was 83.8% (inactive); in the test with NCI-H226 lung, -74.2% (active); in the test with NCI-H322M lung, 96.1% (inactive); in the test on HOP-62 NSCLC, 87.9% (inactive); in the test on HOP-92 NSCLC, -62.4% (active); in the test with NCI-H522 lung it was -65% (active). For the same molecule, the growth is 104% (inactive) with A549/ATCC NSCLC; 16.8% (inactive) with 786-0 renal; -94.3% (active) with COLO 205 colon; 97.8% (inactive) with DU-145 prostate; -7.91% (active) in the test with K-562 leukemia; -98.5% (active) in the test on MALME-3M melanoma. Also, the growth with RXF 393 renal was -9.44% (active); with SF-268 CNS, 87.5% (inactive); in the test on SF-295 CNS, 94.3% (inactive); with SF-539 CNS, 89.5% (inactive); with UACC-257 melanoma, 0.891% (active); in the test on M14 melanoma it was 76.7% (inactive). The growth with HCT-15 colon was -86.6% (active).
Take `COc1ccccc1/C=C(/C)[N+](=O)[O-]`: the growth with NCI-H23 lung was 88.3% (inactive) and 90.8% (inactive); in the test on NCI-H226 lung, 100% (inactive) and 105% (inactive); in the test with NCI-H322M lung, 92.7% (inactive) and 92.2% (inactive); in the test on HOP-62 NSCLC, 109% (inactive) and 83.1% (inactive); in the test on HOP-92 NSCLC, 96.5% (inactive); in the test with NCI-H522 lung, 50% (inactive) and 84.5% (inactive). The growth with A549/ATCC NSCLC is 93.3% (inactive) and 76.9% (inactive); in the test on 786-0 renal, 82.2% (inactive) and 101% (inactive); in the test with COLO 205 colon, 67.4% (inactive) and 106% (inactive); in the test with DU-145 prostate it was 27.7% (inactive) and 107% (inactive); in the test on K-562 leukemia it was 39.9% (inactive) and 97.5% (inactive); in the test with MALME-3M melanoma, 72.8% (inactive) and 89.3% (inactive). The growth is 70% (inactive) and 105% (inactive) in the test on MDA-MB-231 breast; -1.25% (active) and 116% (inactive) with RXF 393 renal; 80.5% (inactive) and 99.1% (inactive) in the test on SF-268 CNS; 102% (inactive) and 94.6% (inactive) with SF-295 CNS; 88% (inactive) and 96.8% (inactive) with SF-539 CNS; 80.9% (inactive) and 75% (inactive) in the test with UACC-257 melanoma. In addition, the growth in the test with M14 melanoma was 79.2% (inactive) and 95% (inactive); in the test with HCT-15 colon it was 32.3% (inactive) and 99.8% (inactive).
Turning to `Cc1ccc(C(=O)OC(C(=O)O)C(OC(=O)c2ccc(C)cc2)C(=O)O)cc1` (stereo unspecified) (tested in a mixture with another compound), the growth was 41.4% (inactive) in the test on NCI-H23 lung; 51.1% (inactive) with NCI-H226 lung; 83.2% (inactive) in the test with NCI-H322M lung; 66.1% (inactive) with HOP-62 NSCLC; 17.7% (inactive) with HOP-92 NSCLC; 52.6% (inactive) with NCI-H522 lung. The growth in the test with A549/ATCC NSCLC is 71% (inactive); with 786-0 renal it was 46% (inactive); in the test on COLO 205 colon, 48.9% (inactive); with DU-145 prostate, 76% (inactive); in the test with K-562 leukemia, 11.1% (inactive); in the test on MALME-3M melanoma, 51.6% (inactive). For the same molecule, the growth is 54.1% (inactive) in the test on RXF 393 renal; 68.5% (inactive) with SF-268 CNS; 61.8% (inactive) in the test with SF-295 CNS; 70.2% (inactive) with SF-539 CNS; 46.1% (inactive) with UACC-257 melanoma; 45.2% (inactive) with M14 melanoma. In addition, the growth in the test on HCT-15 colon is 16.3% (inactive).
Take `Oc1cccc2cccnc12`: the growth was 102% (inactive) and 109% (inactive) and 104% (inactive) with NCI-H23 lung; 94.5% (inactive) and 98.1% (inactive) and 98.6% (inactive) with NCI-H226 lung; 104% (inactive) and 111% (inactive) and 95.5% (inactive) with NCI-H322M lung; 94.7% (inactive) and 98.3% (inactive) and 104% (inactive) in the test on HOP-62 NSCLC; 89.1% (inactive) with HOP-92 NSCLC; 10.8% (inactive) and 103% (inactive) in the test on NCI-H522 lung. The growth was 100% (inactive) and 105% (inactive) and 111% (inactive) in the test on A549/ATCC NSCLC; 106% (inactive) and 105% (inactive) with 786-0 renal; 65% (inactive) and 105% (inactive) and 102% (inactive) with COLO 205 colon; 82% (inactive) and 108% (inactive) and 111% (inactive) with DU-145 prostate; 44.2% (inactive) and 106% (inactive) and 102% (inactive) in the test on K-562 leukemia; 96.3% (inactive) and 98.2% (inactive) in the test on MALME-3M melanoma. For the same molecule, the growth with MDA-MB-231 breast was 92.9% (inactive) and 109% (inactive) and 101% (inactive); with RXF 393 renal, 95.7% (inactive) and 104% (inactive) and 112% (inactive); with SF-268 CNS it was 80% (inactive) and 101% (inactive); with SF-295 CNS, 99.7% (inactive) and 108% (inactive) and 115% (inactive); in the test with SF-539 CNS, 113% (inactive) and 90.2% (inactive); in the test with UACC-257 melanoma it was 80.1% (inactive) and 98.6% (inactive) and 111% (inactive). The growth is 76% (inactive) and 102% (inactive) and 94.3% (inactive) in the test with M14 melanoma; 64.3% (inactive) and 110% (inactive) and 97.1% (inactive) in the test with HCT-15 colon.
